A short description of test [1]: Cytometric Cell-Based qHTS for Inhibitors of the mTORC1 Signaling Pathway in MEF (Tsc2-/-, p53-/-) Cells (AID 2660).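 Note: percent of cells above a phospho-rpS6 to PI ratio cutoff in each well; series mostly up to about 38 µM.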 An outline of the steps:
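Tsc2-/-, p53-/- MEFs (empty vector) exposed to compound 24 h at 37 C, fixed, stained with Alexa-488 anti-phospho-rpS6 Ser235/236 and propidium iodide. Acumen laser scanning; phospho-S6/PI ratio thresholded against 7.5 nM rapamycin, reported as % positive cells.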
(In general: In qHTS, concentration-response curves come from the screen itself.)

Test [2] can be described thus: High Content Imaging Cell-Based qHTS for Inhibitors of the mTORC1 Signaling Pathway in MEF (Tsc2-/-, p53-/-) Cells (AID 2666).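 Note: percent of cells scored positive for phospho-rpS6 Ser235/236 immunostaining by imaging.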 An outline of the steps:
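Phospho-rpS6 (Ser235/236) immunofluorescence, normalized and scored as % positive cells using rapamycin and DMSO controls, was read in empty-vector Tsc2-/-, p53-/- MEFs after 24 h compound exposure at 37 C; propidium iodide counted cells.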

Test [3] in a line: Cytometry Cell-Based qHTS for Inhibitors of the mTORC1 Signaling Pathway in MEF cells (AID 2668). Note: potency is the fitted concentration of half-maximal effect. An outline of the steps:
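Pathway inhibition in WT Tsc2-rescued Tsc2-/-, p53-/- MEFs is measured as the Alexa-488 phospho-rpS6 to propidium iodide intensity ratio after 24 hrs of compound at 37 degree Celsius. PI-stained cell number gives viability.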

The target in test [4] is Ubiquitin carboxyl-terminal hydrolase 2 (Homo sapiens) (UniProt O75604). Kind of test: qHTS Validation Assay for Inhibitors of Ubiquitin-specific Protease USP2a Using CHOP2 as the Reporter (AID 463106). An outline of the steps:
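USP2 core (10 nM final) was preincubated with compound 30 min at RT in pH 8.0 Tris/CaCl2/beta-ME/CHAPS buffer. Ub-CHOP2 and reporter substrate (25 nM final each) were then added, with fluorescence (Ex 485/Em 531) read after 60 min. Data were normalized to NEM full inhibition and fitted to concentration-response curves.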

Test [5] addresses DNA polymerase III PolC-type (Bacillus subtilis (strain 168)) (UniProt P13267). Kind of test: qHTS Validation Assay for the Inhibitors of DNA Replication in Gram-Positive Bacteria (AID 485295).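 Note: reconstituted holoenzyme with PolC plus beta clamp SSB and primase; PicoGreen fluorescence of double-stranded DNA made on primed circular M13 template; series mostly up to about 57 µM.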 An outline of the steps: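 Primed replication of single-stranded M13Gori by a four-protein B. subtilis holoenzyme is measured at room temperature. Double-stranded product is quantified by PicoGreen fluorescence after an EDTA stop; inhibition is scaled between DMSO and EDTA controls.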

The target in test [6] is Tumor susceptibility gene 101 protein (Homo sapiens) (UniProt Q99816). Kind of test: qHTS Validation Assay for Iinhibitors of HIV-1 Budding by Blocking the Interaction of PTAP/TSG101 (AID 485342; calls by dose curve). An outline of the steps:
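Fluorescence anisotropy measured PTAP-Tsg101 interaction. Final concentrations were 10 uM protein domain and 50 nM labeled peptide, equilibrated 20 min at room temperature.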

Test [7] is described as follows: qHTS Validation Assay to Find Inhibitors of Chronic Active B-Cell Receptor Signaling (AID 485345; active = well fitted curve in the direction sought with a large enough effect in the main read-out, with a control signal flat, not every such curve was filed as active). An outline of the steps:
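TMD8 ABC-DLBCL cells stably carrying doxycycline-inducible IkappaBalpha–green luciferase fusion plus unfused red luciferase; compounds 46 uM to 3 nM, 4 h at 37C with doxycycline. Corrected green/red luminescence ratio normalized to 10 uM MG-132 and basal cell wells; curves fitted.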

Test [8] concerns the target Beta-2 adrenergic receptor (Homo sapiens) (UniProt P07550). Kind of test: qHTS validation assay of beta-arrestin-biased ligands of beta2-adrenergic receptor (AID 485366). An outline of the steps: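 Tango cells expressing recombinant beta2-AR and beta-arrestin with tTA-driven luciferase, in DMEM with 1% FBS. Compounds were titrated up to 46 microM for 18 hr at 37 degrees C. Luminescence was read 15 min after substrate; curves were fitted and class-assigned.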

In test [9] the target is ATP-dependent 6-phosphofructokinase (Trypanosoma brucei brucei) (UniProt O15648). Kind of test: qHTS Validation Assay to Find Inhibitors of T. brucei phosphofructokinase (AID 485368). Note: potency is the fitted concentration of half-maximal effect. An outline of the steps: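 Activity was read as ADP production by luminescence (ADP-Glo) after 45 min at room temperature. The enzyme was 1.25nM PFK in 0.1M TEA pH 8.0 with 0.5 mM F6P, 0.1mM ATP and 5 mM MgCl2. Compounds were titrated up to 57 uM and % activity normalized to no-enzyme and full-enzyme controls.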

Test [10] deals with Thioredoxin reductase 1, cytoplasmic (Rattus norvegicus) (UniProt O89049). Kind of test: qHTS Assay for Substrates of Mammalian Selenoprotein Thioredoxin Reductase 1 (TrxR1) (AID 488772).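 Note: NADPH fluorescence in the first read after selenite addition and not the 8 min delta; series mostly up to about 57 µM; a drop in NADPH fluorescence below the no-compound background marks a TrxR1 substrate.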 An outline of the steps:
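Quantitative HTS in Tris-HCl buffer at pH 7.5 with EDTA and Tween-20, using rat TrxR1, 400 uM NADPH and 400 uM selenite (final). A fall in initial NADPH fluorescence relative to background marked substrate behaviour.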

Test [11] has the same target. Kind of test: qHTS Assay for Inhibitors of Mammalian Selenoprotein Thioredoxin Reductase 1 (TrxR1) (AID 488773).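 Note: drop in NADPH fluorescence over an 8 min run after selenite addition; series mostly up to about 57 µM; nearly all actives have a fitted effect of over 40% in size.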 Conditions: Potency: inhibition. An outline of the steps: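 Steps: enzyme (90 nM) plus NADPH (400 uM final), 5 min at ~22 deg C; compound added, 15 min; selenite (400 uM final) added; fluorescence followed for 8 min. Concentration-response curves derived from the normalized delta values.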

The target in test [12] is Flap endonuclease 1 (Homo sapiens) (UniProt P39748). Kind of test: qHTS Validation Assay for the Inhibitors of Human Flap endonuclease 1 (FEN1) (AID 488816). An outline of the steps: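 Human FEN1 (10 nM) preincubated 15 min at room temperature with compounds, then flap DNA substrate added at 50 nM final. Fluorescence read at 0 and 15 min; concentration-response fitted with four-parameter Hill equation.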

The target in test [13] is M-phase phosphoprotein 8 (Homo sapiens) (UniProt Q99549). Kind of test: qHTS Validation Assay for Inhibitors for MPP8 Chromodomain Interactions with Methylated Histone Tails (AID 488949). Note: nearly all actives have a fitted effect of over 55% in size. Note: potency is the fitted concentration of half-maximal effect. An outline of the steps:
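Disruption of the preformed MPP8–trimethyl-H3K9 peptide complex (both 50 nM, 30 min, RT) is measured after 30 min compound exposure, using AlphaScreen proximity beads; aurintricarboxylic acid titration serves as plate control.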

In test [14] the target is Chromobox protein homolog 1 (Homo sapiens) (UniProt P83916). Kind of test: qHTS Validation Assay for Inhibitors of HP1-beta Chromodomain Interactions with Methylated Histone Tails (AID 488953).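 Note: loss of AlphaScreen luminescence from HP1-beta binding biotinylated H3K9me3 peptide; series mostly up to about 110 µM; nearly all actives have a fitted effect of over 50% in size.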 An outline of the steps: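 Measured as loss of AlphaScreen luminescence from streptavidin donor and nickel acceptor beads (10 ug/mL final) bridging HP1-beta and biotin-H3(1-18)K9me3, each 50 nM. Compounds met the preassembled complex for 30 min at RT.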

The target in test [15] is Methanococcus maripaludis chaperonin (MmCpn) (UniProt Q6LX38). Kind of test: High-Throughput Screening for Modulators of Cytosolic Chaperonin Activity: MmCpn Primary Screen (AID 488978).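 Note: 50 nM MmCpn enzyme hydrolysing 30 µM ATP at 37 °C.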 An outline of the steps: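 Measures ATPase turnover of the M. maripaludis chaperonin (50 nM final) against 30 uM ATP over 10 min at 37C, with compound added 5 min beforehand at room temperature. ADP is quantified by HTRF immunodetection.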

A short description of test [16]: High Content Imaging Cell-Based qHTS for Inhibitors of the mTORC1 Signaling Pathway in MEF Cells (AID 2667).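 Note: Tsc2-/- p53-/- MEFs stably re-expressing wild-type Tsc2 exposed 24 h; series mostly up to about 38 µM.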 An outline of the steps:
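WT MEFs (Tsc2-/-, p53-/- re-expressing Tsc2), in DMEM + 10% FBS, were treated with compound for 24 h at 37 C. Cells were then fixed and stained for phospho-rpS6 Ser235/236 with propidium iodide as cell count. Values are % positive cells, with thresholds set against rapamycin-treated cells.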

The nature of test [17]: Validation screen for small molecules that induce DNA re-replication in MCF 10A normal breast cells (AID 463097). Note: nearly all actives have a fitted effect of over 60% in size. An outline of the steps: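 DNA re-replication was detected as a rise in nuclei with elevated Hoechst fluorescence after a 48 hr compound exposure of MCF 10A cells at 37 C.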
The nature of test [18]: Quantitative high throughput screen for delayed death inhibitors of the malarial parasite plastid, 96 hour incubation (AID 488745).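 Note: luciferase-expressing P. falciparum in erythrocytes at 2% hematocrit and 0.1% parasitemia; series mostly up to about 29 µM; nearly all actives have a fitted effect of over 70% in size.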 An outline of the steps: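 Growth of reporter-bearing P. falciparum in red cells is measured after 96 h with compound, covering two erythrocytic cycles. Luminescence from the integrated luciferase serves as the growth signal.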
Test [19] can be described thus: Quantitative high throughput screen for delayed death inhibitors of the malarial parasite plastid, 48 hour incubation (AID 488752). Note: nearly all actives have a fitted effect of over 65% in size. An outline of the steps: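 One parasite generation (48 h, 37 C, 5% CO2) of luciferase-reporter P. falciparum in erythrocytes is run with test compound; decreased luminescence indicates inhibited growth.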

Values joined by “and” are separate entries in the source; they are usually repeats but may differ in a detail not shown here. Identical values can stand only once. Results filed as inconclusive are left out. Active and inactive are the calls of the source. Unless noted, calls come from the whole dose curve; as a rule, active = well fitted curve in the direction sought with a large enough effect; inconclusive = small, poorly fitted or top-dose-only effect, or another doubt; inactive = no such curve, though single readings can be large; an effect the other way counts as inactive or inconclusive.

Chain of Chromobox protein homolog 1 (Homo sapiens) (P83916 whole entry, looked up): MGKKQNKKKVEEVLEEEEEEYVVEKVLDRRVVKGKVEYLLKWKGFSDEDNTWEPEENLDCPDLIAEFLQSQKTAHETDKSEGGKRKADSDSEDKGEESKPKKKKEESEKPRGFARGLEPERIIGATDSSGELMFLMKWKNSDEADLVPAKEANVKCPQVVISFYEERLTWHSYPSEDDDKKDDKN
Chain of M-phase phosphoprotein 8 (Homo sapiens) (Q99549 whole entry, looked up): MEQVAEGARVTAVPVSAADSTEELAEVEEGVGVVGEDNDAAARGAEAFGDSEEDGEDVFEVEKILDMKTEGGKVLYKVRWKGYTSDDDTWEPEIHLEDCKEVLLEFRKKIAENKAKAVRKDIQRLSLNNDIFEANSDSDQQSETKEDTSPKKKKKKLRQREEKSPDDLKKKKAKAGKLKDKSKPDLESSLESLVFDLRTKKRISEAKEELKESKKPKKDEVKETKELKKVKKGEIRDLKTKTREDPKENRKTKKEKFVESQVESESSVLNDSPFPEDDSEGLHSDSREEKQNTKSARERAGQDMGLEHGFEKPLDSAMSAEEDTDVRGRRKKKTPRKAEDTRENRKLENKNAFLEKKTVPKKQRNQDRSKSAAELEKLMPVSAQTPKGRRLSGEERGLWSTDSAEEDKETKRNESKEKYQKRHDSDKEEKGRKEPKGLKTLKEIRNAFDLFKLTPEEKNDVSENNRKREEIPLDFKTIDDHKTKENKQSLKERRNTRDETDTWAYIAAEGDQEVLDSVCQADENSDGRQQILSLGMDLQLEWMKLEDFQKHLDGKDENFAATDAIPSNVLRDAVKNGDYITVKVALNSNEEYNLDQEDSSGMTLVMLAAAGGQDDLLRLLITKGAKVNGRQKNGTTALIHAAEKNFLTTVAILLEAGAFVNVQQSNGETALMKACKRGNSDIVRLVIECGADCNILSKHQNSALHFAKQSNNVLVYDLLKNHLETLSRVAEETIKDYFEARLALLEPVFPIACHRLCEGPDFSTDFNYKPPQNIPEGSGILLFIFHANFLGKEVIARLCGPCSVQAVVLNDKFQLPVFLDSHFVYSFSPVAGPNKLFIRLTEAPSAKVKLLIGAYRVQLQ
Chain of ATP-dependent 6-phosphofructokinase (Trypanosoma brucei brucei) (O15648 whole entry, looked up): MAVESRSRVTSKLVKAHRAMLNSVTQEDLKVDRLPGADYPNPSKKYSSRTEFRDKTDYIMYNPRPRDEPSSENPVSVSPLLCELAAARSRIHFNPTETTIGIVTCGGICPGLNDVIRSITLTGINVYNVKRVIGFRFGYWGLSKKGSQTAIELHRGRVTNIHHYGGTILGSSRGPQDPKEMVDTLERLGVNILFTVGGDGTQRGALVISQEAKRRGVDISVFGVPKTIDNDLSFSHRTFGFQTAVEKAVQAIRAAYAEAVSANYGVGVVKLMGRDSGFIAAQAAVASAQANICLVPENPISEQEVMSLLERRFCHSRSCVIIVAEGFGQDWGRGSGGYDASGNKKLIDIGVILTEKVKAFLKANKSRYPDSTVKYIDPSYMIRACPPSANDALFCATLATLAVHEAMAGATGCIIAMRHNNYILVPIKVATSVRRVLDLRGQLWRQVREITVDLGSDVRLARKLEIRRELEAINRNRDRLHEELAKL
Chain of Methanococcus maripaludis chaperonin (MmCpn) (Q6LX38 1-543): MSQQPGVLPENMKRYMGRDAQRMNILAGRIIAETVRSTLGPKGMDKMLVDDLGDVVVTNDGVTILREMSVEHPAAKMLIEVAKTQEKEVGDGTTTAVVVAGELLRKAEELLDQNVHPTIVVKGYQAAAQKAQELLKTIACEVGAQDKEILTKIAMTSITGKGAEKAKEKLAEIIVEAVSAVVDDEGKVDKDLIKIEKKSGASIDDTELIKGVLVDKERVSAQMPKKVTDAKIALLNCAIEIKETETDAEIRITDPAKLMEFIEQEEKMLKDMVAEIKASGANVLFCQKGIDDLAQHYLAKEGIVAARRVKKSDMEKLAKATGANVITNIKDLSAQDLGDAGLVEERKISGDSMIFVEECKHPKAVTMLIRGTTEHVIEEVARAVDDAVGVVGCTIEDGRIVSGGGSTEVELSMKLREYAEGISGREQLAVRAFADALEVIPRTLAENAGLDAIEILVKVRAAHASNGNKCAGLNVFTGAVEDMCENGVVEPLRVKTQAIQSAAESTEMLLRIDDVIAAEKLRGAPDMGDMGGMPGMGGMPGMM
Chain of Thioredoxin reductase 1, cytoplasmic (Rattus norvegicus) (O89049 whole entry, looked up): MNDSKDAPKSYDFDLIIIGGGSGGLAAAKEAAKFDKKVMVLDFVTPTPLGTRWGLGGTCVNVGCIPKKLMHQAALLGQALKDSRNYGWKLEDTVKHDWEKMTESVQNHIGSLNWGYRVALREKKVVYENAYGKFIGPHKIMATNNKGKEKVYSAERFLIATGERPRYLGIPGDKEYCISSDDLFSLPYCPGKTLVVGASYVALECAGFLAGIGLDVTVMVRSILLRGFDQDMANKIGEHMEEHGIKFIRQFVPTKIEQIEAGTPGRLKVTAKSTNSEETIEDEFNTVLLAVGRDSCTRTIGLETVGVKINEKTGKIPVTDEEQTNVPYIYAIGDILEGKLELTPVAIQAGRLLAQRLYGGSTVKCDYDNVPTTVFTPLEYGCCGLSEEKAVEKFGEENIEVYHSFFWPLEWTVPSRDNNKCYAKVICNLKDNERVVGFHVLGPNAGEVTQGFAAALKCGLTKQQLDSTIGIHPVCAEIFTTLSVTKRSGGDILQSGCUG
Chain of Flap endonuclease 1 (Homo sapiens) (P39748 whole entry, looked up): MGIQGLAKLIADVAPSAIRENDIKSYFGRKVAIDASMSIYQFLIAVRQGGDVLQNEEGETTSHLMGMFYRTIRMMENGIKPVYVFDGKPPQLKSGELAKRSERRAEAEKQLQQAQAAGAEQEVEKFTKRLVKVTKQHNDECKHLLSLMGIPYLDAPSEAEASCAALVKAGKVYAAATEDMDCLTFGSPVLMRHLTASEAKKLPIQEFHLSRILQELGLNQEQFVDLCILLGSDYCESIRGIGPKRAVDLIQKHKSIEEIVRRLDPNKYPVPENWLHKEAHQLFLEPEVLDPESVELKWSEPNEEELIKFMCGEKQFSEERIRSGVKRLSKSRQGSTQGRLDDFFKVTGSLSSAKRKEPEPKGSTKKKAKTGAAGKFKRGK
Chain of DNA polymerase III PolC-type (Bacillus subtilis (strain 168)) (P13267 whole entry, looked up): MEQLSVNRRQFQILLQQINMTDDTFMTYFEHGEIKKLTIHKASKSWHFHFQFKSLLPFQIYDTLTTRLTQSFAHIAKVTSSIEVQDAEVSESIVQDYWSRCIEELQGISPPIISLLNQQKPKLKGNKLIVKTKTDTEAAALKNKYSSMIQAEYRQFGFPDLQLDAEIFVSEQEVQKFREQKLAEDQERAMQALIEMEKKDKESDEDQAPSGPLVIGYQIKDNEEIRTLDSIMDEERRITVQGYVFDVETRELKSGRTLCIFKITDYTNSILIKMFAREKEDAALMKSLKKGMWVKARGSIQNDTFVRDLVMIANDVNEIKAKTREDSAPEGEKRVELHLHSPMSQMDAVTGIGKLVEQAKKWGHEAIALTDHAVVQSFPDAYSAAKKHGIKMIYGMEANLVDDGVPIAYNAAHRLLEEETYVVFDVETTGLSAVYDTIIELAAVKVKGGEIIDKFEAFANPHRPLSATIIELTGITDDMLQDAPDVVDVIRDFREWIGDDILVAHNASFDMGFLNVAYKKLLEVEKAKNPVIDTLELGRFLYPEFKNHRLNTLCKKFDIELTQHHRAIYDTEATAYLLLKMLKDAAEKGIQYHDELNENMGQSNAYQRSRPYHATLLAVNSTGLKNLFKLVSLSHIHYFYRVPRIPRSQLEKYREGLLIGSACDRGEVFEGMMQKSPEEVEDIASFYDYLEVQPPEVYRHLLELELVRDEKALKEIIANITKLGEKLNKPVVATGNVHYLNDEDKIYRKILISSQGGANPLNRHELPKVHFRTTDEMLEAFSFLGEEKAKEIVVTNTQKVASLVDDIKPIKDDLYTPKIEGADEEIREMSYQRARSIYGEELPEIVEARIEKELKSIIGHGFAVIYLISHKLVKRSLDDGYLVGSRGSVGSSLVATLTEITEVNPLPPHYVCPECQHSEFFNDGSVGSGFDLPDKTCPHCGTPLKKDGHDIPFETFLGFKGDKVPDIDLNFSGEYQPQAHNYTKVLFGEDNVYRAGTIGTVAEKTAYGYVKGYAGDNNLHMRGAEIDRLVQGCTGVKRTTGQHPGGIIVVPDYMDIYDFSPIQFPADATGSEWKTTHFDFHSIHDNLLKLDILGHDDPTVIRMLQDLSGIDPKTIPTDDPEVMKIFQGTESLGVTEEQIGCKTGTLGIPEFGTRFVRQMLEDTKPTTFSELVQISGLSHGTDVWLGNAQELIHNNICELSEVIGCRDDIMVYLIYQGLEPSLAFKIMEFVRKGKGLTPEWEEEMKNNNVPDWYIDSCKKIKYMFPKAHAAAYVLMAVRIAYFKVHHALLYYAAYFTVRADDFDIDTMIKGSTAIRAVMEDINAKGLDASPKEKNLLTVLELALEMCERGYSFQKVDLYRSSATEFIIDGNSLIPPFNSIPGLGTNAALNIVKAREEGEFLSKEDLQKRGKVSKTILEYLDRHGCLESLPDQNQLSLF
Chain of Beta-2 adrenergic receptor (Homo sapiens) (P07550 whole entry, looked up): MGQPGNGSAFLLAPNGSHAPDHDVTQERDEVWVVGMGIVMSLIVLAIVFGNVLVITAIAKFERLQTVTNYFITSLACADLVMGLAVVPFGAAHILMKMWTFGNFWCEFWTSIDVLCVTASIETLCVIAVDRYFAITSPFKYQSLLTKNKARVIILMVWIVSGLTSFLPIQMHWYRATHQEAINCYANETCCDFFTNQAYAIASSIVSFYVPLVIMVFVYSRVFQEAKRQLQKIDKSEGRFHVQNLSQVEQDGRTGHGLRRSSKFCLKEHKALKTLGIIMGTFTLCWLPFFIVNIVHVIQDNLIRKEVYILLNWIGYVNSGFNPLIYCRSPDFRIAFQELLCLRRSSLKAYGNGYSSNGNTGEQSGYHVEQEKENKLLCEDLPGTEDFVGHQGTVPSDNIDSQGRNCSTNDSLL

`Nc1ncnc2c1nc(Br)n2C1OC2COP(=O)(O)O[C@@H]2C1O` (stereo partly specified): the molecule was classed as inactive in test [1], in test [6], in test [7], in test [8], in test [10] and in [15]. Further, the Potency result in test [2], in test [3], in test [4], in test [5], in [9] and in test [11] was “inactive” in each case. Further, the Potency result in test [12], in test [13] and in [14] was “inactive” in each case.
For `O=C(O)C1=CCNCC1`, the result in test [1], in test [6], in test [7], in [8] and in [15] was inactive. Moreover, the Potency result in test [16], in test [3], in [17], in [4], in test [5] and in test [18] was “inactive” in each case. Moreover, the Potency result in [11], in test [12], in test [13] and in test [14] was “inactive” in each case.
`CC(=O)NNC(=O)N1Cc2ccccc2Oc2ccc(Cl)cc21`: the molecule was called inactive in [1], in test [6], in test [7], in [8], in test [10] and in [15]. Moreover, the Potency entry in [16], in [3], in [17], in test [4], in test [5] and in test [9] was “inactive” each time. For the same molecule, the Potency result in [18], in [19], in test [11], in test [12] and in test [14] was “inactive” each time.
Take `N#C/C(=C\c1ccc(O)c(O)c1)C(=O)NCCc1ccccc1`: the molecule was classed as inactive in test [1], in test [6], in test [10] and in [15]. Besides, the Potency result in test [2], in test [4], in test [5] and in test [12] was “inactive” in each case. Also, the Potency in [3] was 10.4 µM (active); in [9], 15.1 µM (active); in test [13], 11.2 µM (active) and 18.9 µM (active).
On to `c1ccc(C2CN3CCSC3=N2)cc1` (stereo unspecified), for which the molecule was classed as inactive in test [1], in test [6], in [7], in [8], in test [10] and in [15]. Besides, the Potency entry in [16], in test [3], in test [17], in test [4], in test [5] and in [18] was “inactive” in each case. The Potency result in test [19], in test [11], in test [12], in [13] and in [14] was “inactive” each time.
In the case of `COc1ccc2c(c1)CCC1C2CC[C@@]2(C)C1CC[C@@H]2NCCCCCCN1C(=O)C=CC1=O` (stereo partly specified), the outcome in test [1], in test [6], in test [7], in test [8], in test [10] and in test [15] was inactive. In addition, the Potency result in [16], in test [3], in test [17], in test [4], in test [5] and in [18] was “inactive” each time. Besides, the Potency entry in test [19], in [11] and in test [12] was “inactive” each time.
On to `C[C@@]1(C2CCCC2)Cc2cc(OCC(=O)O)c(Cl)c(Cl)c2C1=O`, for which the result in test [1], in test [6], in test [7], in [10] and in test [15] was inactive. Also, the Potency entry in test [2], in test [3], in test [17], in test [4], in test [5] and in test [11] was “inactive” throughout. Further, the Potency result in test [12] and in [13] was “inactive” in each case.
In the case of `CCCCCCCCCCCCCCCCCCOC[C@H](COP(=O)([O-])OCC[N+](C)(C)C)OC`, the molecule was called inactive in test [1], in test [6], in test [8] and in test [15]. Further, the Potency entry in test [2], in test [3], in test [4], in test [18], in test [19] and in test [11] was “inactive” each time. Further, the Potency entry in test [12], in [13] and in test [14] was “inactive” throughout.

The record behind these values is PubChem BioAssay (NCATS).
